# PubChem BioAssay AID1446 (The Scripps Research Institute Molecular Screening Center, 2008)
# Hit rate of the full screen: of about 220,000 compounds, about 2,400 (1.1%) were called active.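 The calls were made as follows: active = inhibition above the campaign mean plus 3 SD over all tested compounds (cut at about 24% in these data); inactive = the rest.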 Shown is part of a subset that was picked to be rich in actives.
# Assay: reduced viability of JAK2V617F-dependent Ba/F3 cells, primary screen, JAK2V617F inhibitor project, cell-based, Ba/F3 EpoR-JAK2V617F, luminescence (AID 1446);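 also: cytokine-independent growth of Ba/F3 cells driven by EpoR plus mutant JAK2; 0% = DMSO-treated cells and 100% = JAK inhibitor I control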
# Details: ATP luminescence, at 5.6 µM, active compounds read high
row,SMILES,inhibition
1,Nc1ccc2nn(-c3ccc(Cl)cc3)nc2c1,-0.91% (inactive)
2,Cc1nnc(N/N=C/c2ccccn2)[nH]c1=O,-4.34% (inactive)
3,COc1cccc(NC(=O)CC2C(=O)NCCN2C(=S)Nc2ccc(F)cc2)c1 (configuration not stated),3.64% (inactive)
4,COc1ccc(C(=O)CN(C(=O)c2ccc(Cl)cc2)N2C(=O)c3ccccc3C2=O)cc1,0% (inactive)
5,CCOC(=O)C1C(c2ccc(OC)c(OC)c2)c2c([nH][nH]c2=O)CC1(C)O (configuration not stated),-0.54% (inactive)
6,O=C(N/N=C\c1cc(Br)c(Br)o1)C1COc2ccccc2O1 (configuration not stated),-4.95% (inactive)
7,Cc1ccc(S(=O)(=O)Nc2ccc3ncccc3c2)cc1,32.3% (active)
8,CCOC(=O)c1ccc(NC(=O)Cn2nnc(-c3ccc(C)cc3)n2)cc1,-1.34% (inactive)
9,C/C(=N/NC(=O)CN1CCN(S(=O)(=O)c2ccc(Br)cc2)CC1)c1ccncc1,-1.23% (inactive)
10,Cc1cc(NCc2cccnc2)no1,-7.11% (inactive)
11,O=C(Nc1nc2ccc([N+](=O)[O-])cc2s1)c1ccncc1,-1.41% (inactive)
12,COc1ccc(C(=O)C[n+]2ccc(N)c(C)c2C)cc1,97.4% (active)
13,CCC1CCCCN1CCCNC(=O)c1cc2c(Cl)nc3ccccc3c2s1 (configuration not stated),58.8% (active)
14,CCN(CC)C(=O)CN(c1cccc([N+](=O)[O-])c1)S(=O)(=O)c1ccccc1,0.82% (inactive)
15,Clc1ccc(C[n+]2cc(-c3ccccc3)n3c2CCC3)cc1,70.5% (active)
16,CCn1c2ccccc2c2cc(CC(N)=O)ccc21,2.78% (inactive)
17,Cc1ccc2nc(C)c3c(c2c1)N(c1ccccc1)CC3,19.9% (inactive)
18,O=C(NNC(=O)c1csc(-c2cccnc2)n1)Nc1ccc(Cl)cc1,-0.26% (inactive)
19,CC(NC(=O)C(=O)Nc1nccs1)c1ccccc1 (configuration not stated),-0.5% (inactive)
20,Cc1ccc(Oc2ccc(N)cc2)cc1,0.92% (inactive)
21,CCOC(=O)C(=Cc1ccccc1OC)C(=O)OCC,-2.52% (inactive)
22,CN(C)c1ccc(/C=N/N(Cc2ccccc2)c2ccccc2)cc1,3.41% (inactive)
23,CCCCCN(C(=O)NC(=O)Nc1cccc(C)c1C)S(C)(=O)=O,1.95% (inactive)
24,Cc1nccn1CC(=O)N/N=C/c1ccc(O)c(O)c1,-3.5% (inactive)
25,CC(C)c1ccc(Nc2nnc(SCC(=O)c3nnc(-c4ccccc4)o3)s2)cc1,0.01% (inactive)

row,SMILES,inhibition
1,Oc1ccc(N=Nc2nccs2)c(O)c1,8.36% (inactive)
2,CCCCCCNC(=O)CSc1nccn1Cc1ccccc1,-2.6% (inactive)
3,CC1=C/C(=N\S(=O)(=O)c2ccccc2)C(C(C)C)=CC1=O,-3.55% (inactive)
4,O=[N+]([O-])c1ccc2nc(-c3ccccn3)[nH]c2c1,2.31% (inactive)
5,NNC(=O)c1oc2nc(-c3ccccc3)cc(-c3ccco3)c2c1N,-4.49% (inactive)
6,COc1ccc(Nc2cc(=O)n(-c3ccccc3)c3c2c(=O)n(C)c(=O)n3C)cc1,0.16% (inactive)
7,CCCCNc1nc2c(c(=O)n(C)c(=O)n2C)n1Cc1cccc(OC)c1,52.4% (active)
8,CCCCCCc1cc2cc(-c3nnc(-c4cccc(OC)c4)o3)c(=O)oc2cc1O,-1.07% (inactive)
9,CCOC(=O)c1c(-c2ccc(C)cc2)csc1/N=C(\C)C1=C(O)c2ccccc2C1=O,-3.38% (inactive)
10,O=C1/C(=C\c2ccsc2)NC(=S)N1c1ccccc1,-2.32% (inactive)
11,Cc1ccc(OCC(=O)N/N=C\c2ccco2)c(C)c1,-7.98% (inactive)
12,Nc1nnc(SCC(=O)OCc2ccc(Cl)c(Cl)c2)s1,1.09% (inactive)
13,Cc1ccc(O)c(CNc2nc3ccccc3n2C)c1,1.4% (inactive)
14,C[C@@H]1C[C@@H]2O[C@H]2/C=C\C=C\C(=O)Cc2c(Cl)c(O)cc(O)c2C(=O)O1,96.8% (active)
15,Cc1ccc(CNC(=O)C2CC(c3ccccc3[N+](=O)[O-])=NO2)o1 (configuration not stated),-5.08% (inactive)
16,CN(NC(=O)c1ccccc1)c1nc2ccccc2nc1C(F)(F)F,-2.71% (inactive)
17,Cc1cc(N2CCN(Cc3ccc4c(c3)OCO4)CC2)n2ncnc2n1,4.15% (inactive)
18,CCCCN1C(=O)CCC(C(=O)O)C1c1ccc(OC)cc1 (configuration not stated),-6.4% (inactive)
19,CC1(C)CC(N2CCN(C(c3ccccc3)c3ccccc3)CC2)=CC(=[N+]2CCCCC2)C1,98.8% (active)
20,Cc1ccc(NC(=O)CN(C)Cc2ccc(F)cc2)c([N+](=O)[O-])c1,-2.86% (inactive)
21,CCCC(=O)Nc1nc2ccc(NC(=O)c3c(F)c(F)c(OC)c(F)c3F)cc2s1,81.8% (active)
22,COc1ccc(NC(=O)/C(Cl)=C(/Cl)S(=O)Cc2ccc(C)cc2)cn1 (configuration not stated),100% (active)
23,O=C(Cc1ccc2c(c1)CCCC2)Nc1ccccc1Cl,3.77% (inactive)
24,Cc1noc(C)c1C(=O)OCC(=O)/C=C1\N(C)c2ccccc2C1(C)C,1.84% (inactive)
25,CCN1/C(=C\c2ccc3ccccc3[n+]2CC)Sc2cc(C)ccc21,99.7% (active)

row,SMILES,inhibition
1,CON(C)S(=O)(=O)c1ccc2c(c1)NC(=O)C1CCCN21 (configuration not stated),1.23% (inactive)
2,COc1ccc(NC(=O)CN2C(=O)CSC2=O)cc1,-1.19% (inactive)
3,CC(C)CNC(=O)COC(=O)/C=C/c1ccco1,-3.59% (inactive)
4,CSCC(=O)N1CCCC(C(=O)c2cc(F)ccc2F)C1 (configuration not stated),67.6% (active)
5,CCN(CC)C(=O)Oc1ccc(Br)cc1C(=O)Nc1ccc(F)c(Cl)c1,-0.45% (inactive)
6,COc1ccc(CN(C)C(C)C(=O)NC2CCCc3ccccc32)cc1 (configuration not stated),3.02% (inactive)
7,Cc1c(CCC(=O)O)c(=O)oc2cc3occ(-c4ccccc4)c3cc12,2.82% (inactive)
8,COc1ccccc1C1C2=C(COC2=O)Nc2cc3c(cc21)OCO3 (configuration not stated),85.5% (active)
9,COc1cc2c(cc1OC)CN(C(=O)c1cc(=O)c3ccccc3o1)CC2,15.9% (inactive)
10,COc1ccc(Cc2cc(-c3ccc(F)cc3)n[nH]c2=O)cc1,1.71% (inactive)
11,COc1ccc([N+](=O)[O-])cc1NC(=O)COC(=O)/C=C/c1ccco1,-0.59% (inactive)
12,CCN(CC)c1ccc(/C=N/NC(=O)c2cnccn2)c(O)c1,56.2% (active)
13,Cc1ccc(-c2cnc(NC(=O)CCC(=O)N(C)Cc3ccccc3)n2C)cc1,40.1% (active)
14,O=C(COC(=O)CNS(=O)(=O)c1ccccc1)NC12CC3CC(CC(C3)C1)C2,2.17% (inactive)
15,CCOC(=O)c1[nH]c2c(c1C)C(=O)CC(c1ccc(N(C)C)cc1)C2 (configuration not stated),0.77% (inactive)
16,CC#CC[N+](C)(C)CCCCCC,35.9% (active)
17,CCC1CCCCN1CCCNC(=O)Cn1nc(-c2ccccc2)ccc1=O (configuration not stated),-2.73% (inactive)
18,COC(=O)Cc1ccc(N(Cc2ccccc2F)S(=O)(=O)c2ccc(Br)cc2)cc1,-1.26% (inactive)
19,CCN1CCN(CCNC(=O)c2ccc(/C=C3/Sc4ccccc4N(Cc4cccc(C)c4)C3=O)cc2)CC1,4.4% (inactive)
20,O=c1[nH]c2ccccc2s1,1.22% (inactive)
21,CCCC(=O)Nc1nc2ccc(NC(=O)c3cccnc3)cc2s1,2.04% (inactive)
22,O=C(N/N=C/c1coc2ccccc2c1=O)c1cc2ccccc2o1,2.09% (inactive)
23,Oc1ccc2ccccc2c1N=Nc1nccs1,98.2% (active)
24,Cc1ncc([N+](=O)[O-])n1CCOC(=O)c1ccc(Br)cc1,-1.79% (inactive)
25,COCCCNC(=O)/C=C/c1ccc(OCc2c(F)cccc2Cl)cc1,-4.39% (inactive)

row,SMILES,inhibition
1,CCCc1nc2ccccc2c(=O)n1NC(=O)c1c(O)c2ccccc2[nH]c1=O,6.3% (inactive)
2,COc1ccc(C(=O)NNC(=S)NC(=O)c2ccccc2[N+](=O)[O-])cc1,0.22% (inactive)
3,Cc1ccc(NC(=O)C(=O)NCc2ccco2)c(C)c1,-1.41% (inactive)
4,Oc1ccc(/C=N/Nc2ccc(C(F)(F)F)cn2)cc1O,72% (active)
5,COc1ccc(C(=O)NC(=S)Nc2ccc(N3CCCC3)cc2)cc1OC,-0.26% (inactive)
6,O=C1CCCN1CCCNc1ncnc2c1[nH]c1ccccc12,-3.47% (inactive)
7,O=C(CN1CCN(S(=O)(=O)c2ccc(Br)cc2)CC1)Nc1ccccc1C(=O)c1ccccc1,-3.02% (inactive)
8,Cn1c(SCC(=O)N/N=C/c2ccc(O)c(O)c2)nc2ccccc21,0.9% (inactive)
9,CC1=C/C(=N\OS(=O)(=O)c2ccccc2)C=CC1=O,40.6% (active)
10,COc1ccc(CS(=O)/C(Cl)=C(/Cl)C(=O)Nc2ccc(OC)nc2)cc1 (configuration not stated),101% (active)
11,Cc1coc(C)c1C(=O)CC1(O)C(=O)N(C)c2ccc(Cl)cc21 (configuration not stated),2.68% (inactive)
12,CCCCOc1ccc(NC(=O)[C@@H]2CCCN2C(=O)C2CCN(S(=O)(=O)c3ccc(C)cc3)CC2)cc1,1.1% (inactive)
13,COc1ccc(-c2csc(NC3OC(=O)c4ccccc43)n2)cc1 (configuration not stated),11.9% (inactive)
14,COc1ccc(S(=O)(=O)N(CC(=O)N/N=C/c2ccccc2C(=O)O)c2ccccc2OC)cc1,-2.32% (inactive)
15,CCCC(NC(=O)c1ccco1)c1nc2ccccc2[nH]1 (configuration not stated),4.01% (inactive)
16,COc1ccc(N2CCN(C(=O)CCSCc3ccccc3F)CC2)cc1,-2.23% (inactive)
17,O=C(NNc1ccccn1)c1ccc(Cl)nc1,-0.88% (inactive)
18,COc1ccccc1-c1nc(C#N)c(N2CCC(C(N)=O)CC2)o1,-2.39% (inactive)
19,Cc1cc(C(=O)CCl)c(C)n1CC1COc2ccccc2O1 (configuration not stated),2.03% (inactive)
20,Nc1nc(NC(=O)/C=C/c2ccc(F)cc2)nn1-c1ccccc1,1.73% (inactive)
21,CCNc1nc(-c2cc3ccccc3o2)cs1,-1.02% (inactive)
22,Cc1noc(C)c1COc1cccc(C(=O)Nc2cccnc2)c1,-0.6% (inactive)
